{"source": "PubChem BioAssay (NCI)", "note": "This is part of a sample that, as a whole, favours compounds with a hit. Of some 83,000 tested, about 20% had one in any assay.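 The endpoint reported here, percent growth, reads 100 for growth as untreated, 0 for no net growth and -100 for all cells dead.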 A number with no mark means an inactive call. Calls of active or inactive are those of the source. Rule for the calls: active = growth percent below 10; inactive = the rest."}
{"tested_on": "HL-60(TB) leukemia", "test": "NCI-60 one-dose screen, 48 h (100 = growth as untreated, 0 = no growth, -100 = all killed)", "conditions": "10 µM unless noted"}
{"smiles": "CCCC1Cc2cc(-n3nc(C)c4c3CC(C)(C)CC4=O)cc(NC3CCC(O)CC3)c2C(=O)N1", "note": "(stereo unspecified)", "growth": "-8.17% (active)"}
{"smiles": "COc1ccc(-c2nc3ccccn3c2-c2nnc(-c3cc(OC)c(OC)c(OC)c3)o2)cc1", "growth": "85.6%"}
{"smiles": "O=C(COc1cccc(/C=C2\\Oc3ccc4ccccc4c3C2=O)c1)c1ccc([N+](=O)[O-])cc1", "growth": "94.8%"}
{"smiles": "Nc1nc(=S)ss1", "growth": "87.8%"}
{"smiles": "NC1=Nc2cc(OCCCCN3Cc4ccccc4C3)c(OCC3CC3)cc2C12CCCC2", "growth": "20.2%"}
{"smiles": "C=CC(=O)N[C@H](/C=C/C(=O)OCC)Cc1ccc(-c2cc(Cl)cc(Cl)c2)cc1", "growth": "76.5%"}
{"smiles": "CN1CCN(CCCOc2ccc3ncnc(Nc4ccc(OCc5cccc(F)c5)c(Cl)c4)c3c2)CC1", "growth": "-42.3% (active)"}
{"smiles": "CCOC(=O)c1c(-c2ccc(Cl)cc2)c(C#N)c2c(C#N)c(N)nn2c1N", "growth": "43.4%"}
{"smiles": "CC(=O)OCC1O[C@@H](OC(C)=O)[C@@H](NC(=O)NS(=O)(=O)c2ccccc2)C(OC(C)=O)[C@@H]1OC(C)=O", "note": "(stereo partly specified)", "growth": "95.7%"}
{"smiles": "CC1(C)CC[C@]23CC[C@]4(C)[C@H](CC[C@@H]5[C@@]6(C)C/C(=C/c7ccncc7)C(=O)C(C)(C)[C@@H]6CC[C@]54C)[C@H]2[C@H]1OC3=O", "growth": "43% [100 µM]"}
{"smiles": "NC(N)=N/N=C\\c1cccc(OCc2ccccc2)c1", "growth": "55.5%"}
{"smiles": "CCn1cc(C2NC(=O)c3ccccc3N2)c2cccc(C)c21", "note": "(stereo unspecified)", "growth": "-56.2% (active)"}
{"smiles": "COc1ccc(-c2cc(-c3ccc(N(C)C)cc3)nc(NC(=O)c3cccnc3)n2)cc1", "growth": "109%"}
{"smiles": "CCCCCCCCCCN1CC2CCCCC2C1", "note": "(stereo unspecified)", "growth": "68.5%"}
{"smiles": "COc1ccc(C(=O)/C=C/c2cccc(Nc3ccnc4cc(Cl)ccc34)c2)cc1", "growth": "51.7%"}
{"smiles": "CC1SC(c2ccc(N(C)C)cc2)N(NC(=O)C(O)(c2ccccc2)c2ccccc2)C1=O", "note": "(stereo unspecified)", "growth": "84.2%"}
{"smiles": "CC1=C(O)C(=O)CC1", "growth": "112%"}
{"smiles": "CC/C=C\\C[C@H](O)C/C=C1/C(=O)C=C[C@@H]1C/C=C\\CCCCO", "growth": "36.4%"}
{"smiles": "O=c1c2cnn(-c3ccccc3)c2n2c(CN3CCOCC3)nnc2n1-c1ccccc1", "growth": "102%"}
{"smiles": "O=C(c1ccc(Nc2nccc(NCCCCNc3ccnc4cc(Cl)ccc34)n2)cc1)N1CCCCC1", "growth": "-22.3% (active)"}
{"smiles": "COc1ccc(/C=C2/C(=O)ON=C2C)cc1", "growth": "103%"}
{"smiles": "CCc1ccc(-c2nnc(COc3ccc(-c4nc5ccc(C)cc5[nH]4)cc3OC)o2)cc1", "growth": "6.14% (active)"}
{"smiles": "C=C(C)[C@@H]1CC[C@]2(C(=O)O)CC[C@]3(C)[C@H](CC[C@@H]4[C@@]5(C)C[C@@H](CC#Cc6ccccc6)C(=O)C(C)(C)[C@@H]5CC[C@]43C)[C@@H]12", "growth": "3.03% (active)"}
{"smiles": "COc1ccc2c(c1)c(-c1nc(-c3c[nH]c4ncccc34)cs1)cn2CCCN1CCCCC1", "growth": "-60.8% (active)"}
{"smiles": "CCN(CC)CCCC(Nc1c2ccc(Cl)cc2nc2ccc(OC)cc12)c1ccncc1", "note": "(stereo unspecified)", "growth": "101%"}
{"smiles": "CO[C@H]1/C=C/O[C@@]2(C)Oc3c(C)c(O)c4c(O)c(c(/C=N/N5C(C)CN(Cc6ccccc6)CC5C)c(O)c4c3C2=O)NC(=O)/C(C)=C\\C=C\\[C@H](C)[C@H](O)[C@@H](C)[C@@H](O)[C@@H](C)[C@H](OC(C)=O)[C@@H]1C", "note": "(stereo partly specified)", "growth": "161%"}
{"smiles": "CCNC(=O)Oc1ccc(/C(=C(\\C)c2ccc(Cl)cc2)c2ccc(OCCN3CCCCC3)cc2)cc1", "growth": "16.8%"}
{"smiles": "c1ccc(-c2cccc(-c3ccccn3)n2)nc1", "growth": "-16.9% (active)"}
{"smiles": "Cc1ccc(N=c2nc3sc4c(C)ccc(C)c4n3c(N)c2C#N)cc1", "growth": "108%"}
{"smiles": "COc1ccc(C(=O)C(CN(C)C)c2ccccc2)cc1", "note": "(stereo unspecified)", "growth": "3.71% (active)"}
{"smiles": "CCOc1ccc(NC(=O)CSc2oc(-c3ccccc3)nc2S(=O)(=O)c2ccc(C)cc2)cc1", "growth": "65.6%"}
{"smiles": "NC(=S)N/N=C\\c1nccc2c(C(F)(F)F)cccc12", "growth": "-24.8% (active)"}
{"smiles": "COc1ccc(/C=N/NC(=O)COCC(=O)N/N=C/c2ccc(OC)cc2)cc1", "growth": "102%"}
{"smiles": "C=CCNC(=S)NN", "growth": "119%"}
{"smiles": "O=C(Nc1cccc(-n2ccc3c(NC(=O)c4ccccc4)nccc32)c1)Nc1ccc(Cl)c(C(F)(F)F)c1", "growth": "-22.8% (active)"}
{"smiles": "COC1C(O)CC(OC2CC(OC3CC(O[C@@H]4C(=O)c5c(cc6cc(OC7CC(OC8CC(O)C(O)C(C)O8)C(O)C(C)O7)c(C)c(O)c6c5O)CC4[C@H](OC)C(=O)O)OC(C)C3O)OC(C)C2O)OC1C", "note": "(stereo partly specified)", "growth": "60.5%"}
